The results in this text go back to PubChem BioAssay (EPA / NIEHS).

One may read the AC50 as the concentration at which the activity in the assay is half-maximal.

Inconclusive results are not listed. Calls of active or inactive are those of the source. Rule for the calls: active = hit-call score of the fitted dose curve at least 0.9, where 1 is the maximum; inconclusive = response in the unintended direction; inactive = score below 0.9.

In this assay the target is Estrogen receptor beta (Homo sapiens) (UniProt Q92731). The assay can be described thus: OT_ER_ERbERb_0480: Odyssey Thera (OT) 8-hour HEK293T Protein-Complementation Assay for Estrogen Receptor-beta/-beta Homodimer (AID 2283357). On the procedure: OT_ER_ERbERb_0480 is a cell-based assay that uses HEK293T, a human kidney cell line, with measurements taken at 8 hours after chemical dosing in a 384-well plate.OT_ER_ERbERb_0480 is one of one assay component(s) measured or calculated from the OT_ER_ERbERb_0480 assay. It is designed to make measurements of protein fragment complementation, a form of binding reporter, as detected with fluorescence intensity signals by Protein-fragment Complementation technology.Data from the assay component OT_ER_ERbERb_0480 was analyzed into 1 assay endpoint. This assay endpoint, OT_ER_ERbERb_0480, was analyzed in the positive analysis fitting direction relative to DMSO as the negative control and baseline of activity. Using a type of binding reporter, measures of receptor for gain-of-signal activity can be used to understand the binding at the pathway-level as they relate to the gene ESR2. Furthermore, this assay endpoint can be referred to as a primary readout, because the performed assay has only produced 1 assay endpoint. To generalize the intended target to other relatable targets, this assay endpoint is annotated to the nuclear receptor intended target family, where the subfamily is steroidal.
Sequence of Estrogen receptor beta (Homo sapiens) (Q92731 whole entry, looked up, the tested form may be a part): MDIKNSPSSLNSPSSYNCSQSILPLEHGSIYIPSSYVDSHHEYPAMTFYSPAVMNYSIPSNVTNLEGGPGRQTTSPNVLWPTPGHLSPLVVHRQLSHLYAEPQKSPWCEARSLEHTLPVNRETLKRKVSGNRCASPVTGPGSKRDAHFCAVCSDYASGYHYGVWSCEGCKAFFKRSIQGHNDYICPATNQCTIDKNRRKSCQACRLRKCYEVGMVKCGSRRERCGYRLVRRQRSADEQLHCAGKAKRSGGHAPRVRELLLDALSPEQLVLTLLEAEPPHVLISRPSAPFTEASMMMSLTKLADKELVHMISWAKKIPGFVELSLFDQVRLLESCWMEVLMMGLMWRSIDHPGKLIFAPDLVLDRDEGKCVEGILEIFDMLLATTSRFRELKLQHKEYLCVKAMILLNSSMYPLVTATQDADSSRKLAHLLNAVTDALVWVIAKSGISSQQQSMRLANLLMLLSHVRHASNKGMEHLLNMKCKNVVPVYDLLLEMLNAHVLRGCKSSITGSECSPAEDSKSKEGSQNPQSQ
Protein-fragment complementation assay, or PCA, is a method for the identification and quantification of protein-protein interactions. In the PCA, the proteins of interest ("bait" and "prey") are each covalently linked to fragments of a third protein (e.g. DHFR, which acts as a "reporter"). Interaction between the bait and the prey proteins brings the fragments of the reporter protein in close proximity to allow them to form a functional reporter protein whose activity can be measured. The OT ER beta / ER beta assay is a homodimer PCA of the ligand binding domain (LBD; amino acids 310-547) of human ER beta stably expressed in HEK293T cells. […] Cells are fixed in 4 percent formaldehyde and stained with Draq5 (BioStatus) to identify cells prior to signal detection. Fluorescent signal in the basal state of the assay is very low and is primarily punctuate and cytoplasmic. Modulation of this assay is quantified as an increase in mean fluorescence intensity in the nucleus (for agonists) or in the nucleus and cytoplasm (antagonists) relative to vehicle controls, and can be quantified on a high content imaging device or a laser scanning cytometer. The latter instrument is favored for this assay because of the rapid mode of data acquisition, the ability to acquire data from the entire cell population in a well (as opposed to a fraction of the well on the high content devices) and the larger dynamic range typically achieved with this instrument. To assess sensitivity of the ER beta/ER beta LBD assay to ligand, cells were treated with the ER agonist 17- beta-estradiol (E2) in 10-point concentration- response format for 8 hours and monitored response on a laser scanning plate cytometer (Acumen eX3; TTP Lab Tech).
On to `Cc1cc(Cl)ccc1OC(C)C(=O)O` (configuration not stated), for which the compound was classed as inactive.
`Nc1ncn[nH]1`: the compound was called inactive.
The same measure, in the same setting: to `Nc1ccc(N)cc1` belongs “inactive”.
With `CC(C)(C)c1ccccc1O`, the AC50 is 50 µM (active).
For `CCCSP(=S)(OCC)Oc1ccc(SC)cc1` (configuration not stated), the result was inactive.
For `CC(O)(CS(=O)(=O)c1ccc(F)cc1)C(=O)Nc1ccc(C#N)c(C(F)(F)F)c1` (configuration not stated), the compound was called inactive.
With `CC(C)N(C(=O)CCl)c1ccccc1`, the compound was called inactive.
The same measure, in the same setting: to `C=CC(Cl)CCl` (configuration not stated) belongs “inactive”; to `CCOc1ccc(N)cc1`, “inactive”.
As for `CCOCn1c(-c2ccc(Cl)cc2)c(C#N)c(Br)c1C(F)(F)F`, the AC50 is 17.3 µM (active).
In the case of `CC1(C)[C@H](C(=O)O[C@H](C#N)c2cccc(Oc3ccccc3)c2)[C@@H]1/C=C(\Cl)C(F)(F)F`, the compound was called inactive.
As to `COCCl`, the result was inactive.
Consider `CC(C)=CC1C(C(=O)OCc2cccc(Oc3ccccc3)c2)C1(C)C` (configuration not stated), for which the outcome was inactive.
For `CCCCCCCCCCCCN(C)C`, the AC50 is 76.5 µM (active).
`O=C(NC(=O)c1c(F)cccc1F)Nc1cc(Cl)c(OC(F)(F)C(F)C(F)(F)F)cc1Cl` (configuration not stated): the compound was called inactive.
Turning to `Cc1cc(C)cc(C)c1`, the compound was called inactive.
On the same count and under the same terms, to `O=C(N[C@H]1CN2CCC1CC2)c1ccc2c(c1)OCCO2` belongs “inactive”; to `CNC(=O)O/N=C/C(C)(C)S(C)(=O)=O`, “inactive”; to `O=CCCl`, “inactive”.
On the same count and under the same terms, with `CC(=Cc1ccccc1)[N+](=O)[O-]` the entry was “inactive”; with `N#Cc1cccnc1`, “inactive”.
With `Cc1cc(Cl)ccc1O`, the AC50 was 66.5 µM (active).
`O=[N+]([O-])c1ccccc1O`: the outcome was inactive.
The same measure, in the same setting: with `N#CCC#N` the entry was “inactive”; with `Cc1cc(Cl)ccc1OCCCC(=O)O`, “inactive”; with `CN(N=O)C(N)=O`, “inactive”.
With `O=S1(=O)OC(c2cc(Br)c(O)c(Br)c2)(c2cc(Br)c(O)c(Br)c2)c2ccccc21`, the AC50 was 46.5 µM (active).
Consider `CCC[CH2][Sn]([CH2]CCC)([CH2]CCC)[CH2]CCC`, for which the compound was classed as inactive.
Still for that read-out and setting: with `O=C(CBr)c1ccc(O)cc1` the entry was “inactive”.
On the same count and under the same terms, to `CCC[CH2][Sn]([Cl])([Cl])[CH2]CCC` belongs “inactive”.
Still for that read-out and setting: with `Oc1c(Br)cc(Br)cc1Br` the entry was “inactive”; with `COc1nn(C(=O)NS(=O)(=O)c2ccccc2OC(F)(F)F)c(=O)n1C`, “inactive”; with `Clc1cccc(Cl)c1`, “inactive”.
On to `COC(=O)Nc1cccc(OC(=O)Nc2cccc(C)c2)c1`, for which the compound was called inactive.
As for `Oc1cc(Cl)c(Cl)cc1Cl`, the half-maximal activity concentration (AC50) is 43.8 µM (active).
Regarding `Oc1c(Cl)cc(Cl)cc1Cl`, the outcome was inactive.
Regarding `CCOP(=S)(OCC)O/N=C(\C#N)c1ccccc1`, the AC50 was 26.9 µM (active).
